For eight molecules, Potency, outcome and activity change, positive = activation results are on record in PubChem BioAssay (Tox21).

Values without a mark were called inactive. Records with an inconclusive call do not appear. The source made the active and inactive calls. Unless noted, calls follow the shape of the dose curve; as a rule, active = well fitted curve in the direction sought with a large enough effect in the repeat runs; inconclusive = weak or mixed curves; inactive = no such curve, though single readings can be large; an effect the other way counts as inactive or inconclusive.

A short description of assay [1]: qHTS assay to identify small molecule antagonists of the estrogen related receptor (ERR) signaling pathway from Tox21 library - cell viability counter screen (AID 1224834). Also: nearly all actives have a fitted effect of over 30% in size. In short, it runs like this:
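Viability readout (CellTiter-Fluor fluorescence, 30 min at 37 C) multiplexed with the ERR assay; cells treated 17.5 h at 37 C with compounds delivered in DMSO.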

For assay [2], the target named is Luciferin 4-monooxygenase (Photinus pyralis) (UniProt P08659). In words: qHTS assay to identify small molecule inhibitors of firefly luciferase (AID 1224835). Also: nearly all actives have a fitted effect of over 25% in size. The method, boiled down: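 Biochemical qHTS: compounds run as interplate titrations against purified firefly enzyme, with D-luciferin and ATP each at its KM concentration. Light output recorded by CCD imaging.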
Chain of Luciferin 4-monooxygenase (Photinus pyralis) (P08659 whole entry, looked up): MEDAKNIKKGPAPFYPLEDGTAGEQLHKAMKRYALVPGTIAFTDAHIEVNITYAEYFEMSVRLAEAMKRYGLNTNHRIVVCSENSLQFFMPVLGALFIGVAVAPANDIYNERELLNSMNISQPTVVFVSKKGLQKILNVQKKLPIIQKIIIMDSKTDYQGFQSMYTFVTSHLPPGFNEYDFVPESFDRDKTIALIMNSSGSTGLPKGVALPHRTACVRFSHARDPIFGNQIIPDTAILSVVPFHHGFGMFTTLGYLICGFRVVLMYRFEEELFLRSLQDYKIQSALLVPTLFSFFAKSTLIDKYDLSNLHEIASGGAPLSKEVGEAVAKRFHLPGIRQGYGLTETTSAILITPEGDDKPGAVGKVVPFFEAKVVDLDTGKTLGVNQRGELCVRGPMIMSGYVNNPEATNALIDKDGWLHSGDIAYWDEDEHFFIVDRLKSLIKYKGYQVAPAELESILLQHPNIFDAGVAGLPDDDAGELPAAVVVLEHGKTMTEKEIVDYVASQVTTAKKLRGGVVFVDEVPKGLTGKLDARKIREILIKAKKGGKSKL
In general terms: qHTS replaces the single test concentration by a dilution series.

A short description of assay [3]: qHTS assay to identify small molecule agonists of the constitutive androstane receptor (CAR) signaling pathway - cell viability counter screen (AID 1224836). Also: nearly all actives have a fitted effect of over 45% in size. The method, boiled down: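 HepG2-CYP2B6-hCAR, 2500 cells/well, 4 h pre-incubation; cpd 15 conc + PK11195 0.75 uM final; 23 h, 37 C/5% CO2; CellTiter-Fluor, fluorescence.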
Assay [4] is described as follows: qHTS assay to identify small molecule antagonists of the constitutive androstane receptor (CAR) signaling pathway - cell viability counter screen (AID 1224837). Also: nearly all actives have a fitted effect of over 45% in size. In short, it runs like this:
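Fluorescence from CellTiter-Fluor served as the viability signal. Human hepatoma HepG2 cells stably bearing hCAR and CYP2B6-2.2kb received compound plus CITCO (50 nM final) for 23 hr.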

Assay [5] deals with Nuclear receptor subfamily 1 group I member 3 (Homo sapiens) (UniProt Q14994). Nature of the assay: qHTS assay to identify small molecule antagonists of the constitutive androstane receptor (CAR) signaling pathway (AID 1224838).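 Also: HepG2 cells stably expressing hCAR with CYP2B6 luciferase reporter stimulated by CITCO; nearly all actives have a fitted effect of over 40% in size.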 The method, boiled down: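 Quantitative HTS in double-stable HepG2-CYP2B6-hCAR cells. After 4 h plating, cells get compound (15 concentrations) and CITCO at 50 nM final, incubate 24 h at 37 C, then ONE-Glo luminescence is read.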
Chain of Nuclear receptor subfamily 1 group I member 3 (Homo sapiens) (Q14994 whole entry, looked up): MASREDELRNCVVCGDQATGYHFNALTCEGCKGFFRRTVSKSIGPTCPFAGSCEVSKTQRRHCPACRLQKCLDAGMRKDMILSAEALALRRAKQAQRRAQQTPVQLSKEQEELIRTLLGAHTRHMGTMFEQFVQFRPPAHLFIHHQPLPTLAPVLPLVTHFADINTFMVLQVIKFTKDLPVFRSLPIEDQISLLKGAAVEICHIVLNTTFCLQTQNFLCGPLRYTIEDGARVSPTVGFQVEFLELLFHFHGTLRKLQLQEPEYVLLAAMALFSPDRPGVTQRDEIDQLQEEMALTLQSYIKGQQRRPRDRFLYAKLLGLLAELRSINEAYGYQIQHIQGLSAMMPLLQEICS

Assay [6] shares this target. In words: qHTS assay to identify small molecule agonists of the constitutive androstane receptor (CAR) signaling pathway (AID 1224839). Also: nearly all actives have a fitted effect of over 15% in size. Also: potency is read from the fitted curve at half-maximal effect.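 As to activation: HepG2 cells stably carrying human CAR and a CYP2B6 luciferase reporter.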 In short, it runs like this:
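HepG2-CYP2B6-hCAR cells, 2500/well, 4 h pre-incubation; compounds 15 conc.; PK11195 0.75 uM final; 24 h, 37 C/5% CO2; ONE-Glo luciferase read.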

Assay [7] can be described thus: qHTS assay to identify small molecule antagonists of the estrogen related receptor signaling pathway with the pleiotropic PPARgamma coactivator (PGC) from Tox21 10K library - cell viability counter screen (AID 1224840; active = well fitted cell-killing curve with a large enough effect in the repeat runs, not every such curve was filed as active; also: nearly all actives have a fitted effect of over 40% in size). The method, boiled down:
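Compounds in DMSO, alongside positive and negative controls, were pinned onto PGC/ERR cells (2,000 per well). Exposure lasted 17.5 hours at 37 C, followed by a 30-minute CellTiter-Fluor incubation and fluorescence reading.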

Assay [8] is described as follows: qHTS assay to identify small molecule antagonists of the estrogen related receptor signaling pathway with the pleiotropic PPARgamma coactivator (PGC) from Tox21 10K library (AID 1224841; call rule not given here; also: actives are mostly falling curves and most rising ones were filed inactive; nearly all actives have a fitted effect of over 50% in size). In short, it runs like this: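 Compound exposure ran 18 hours at 37 C in PGC/ERR cells (2,000/well) that had first rested 6 hours in a 37 C/5% CO2 incubator. Luciferase activity was then detected with One-Glo after a 30-minute room-temperature step.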

The nature of assay [9]: qHTS assay to identify small molecule agonists of the estrogen related receptor signaling pathway with the pleiotropic PPARgamma coactivator (PGC) from Tox21 10K library (AID 1224842). Also: nearly all actives have a fitted effect of over 15% in size. In short, it runs like this:
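PGC/ERR reporter cell line, 2,000 cells per well, incubated 6 h at 37 C before 23 nL compound in DMSO was added. After 18 h at 37 C, One-Glo luminescence read following 30 min at room temperature.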

The nature of assay [10]: qHTS assay to identify small molecule agonists of the hypoxia (HIF-1) signaling pathway - cell viability counter screen (AID 1224844; calls by dose curve; also: nearly all actives have a fitted effect of over 50% in size). The method, boiled down: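 Luminescent ATP content (CellTiter-Glo, 30 min, room temperature) served as the viability measure in HRE-bla ME-180 cells exposed to compounds for 17 hrs in low-serum medium (0.5% dialyzed FBS).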
The nature of assay [11]: qHTS assay to identify small molecule agonists of H2AX (AID 1224845; active = well fitted activation curve with a large enough effect in the signal ratio in the repeat runs, not every such curve was filed as active; the % refers to the signal ratio). In short, it runs like this:
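Wild-type CHO-K1 cells, plated overnight, exposed 3hr at 37C to 15 concentrations (0.76% DMSO final). Lysed, then HTRF anti-pH2AX (S139) cryptate and anti-H2AX-d2 antibodies, 24 hr room temperature; 665/620 nm emission read.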

Assay [12] is described as follows: qHTS assay to identify small molecule agonists of the hypoxia (HIF-1) signaling pathway (AID 1224846; active = well fitted activation curve with a large enough effect in the signal ratio in the repeat runs, not every such curve was filed as active; the % refers to the signal ratio). The method, boiled down:
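Measured by blue/green FRET after loading CCF4-AM: beta-lactamase expressed from a hypoxia response element in ME-180 cells. Test agents were delivered in DMSO and left 17 hrs; cells had been plated 5 hrs earlier in low-serum (0.5% dialyzed FBS) medium.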

The nature of assay [13]: qHTS assay to identify small molecule agonists of H2AX - cell viability counter screen (AID 1224847; calls by dose curve; also: top concentration of the series differs between compounds; nearly all actives have a fitted effect of over 30% in size). In short, it runs like this: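 Cells plated first: CHO-K1, 1000 per well in 10% FBS medium, incubated overnight at 37C. Then 15-point compound titration added (final DMSO 0.76%) for 3 hr. Finally CellTiter-Glo added and luminescence read.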
Assay [14] can be described thus: qHTS assay to identify small molecule agonists of the estrogen related receptor (ERR) signaling pathway from Tox21 library (AID 1224849; calls by dose curve; also: nearly all actives have a fitted effect of over 15% in size). The conditions noted are these: ERR reporter cell line, ONE-Glo luciferase, 18 h; at 92.4 µM (top of the series) unless noted. In short, it runs like this: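 We plated ERR reporter cells, waited 6 h, added compounds in DMSO by pin tool and incubated them 18 h at 37 C. ONE-Glo was then added and luminescence read after 30 min.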

The nature of assay [15]: qHTS RealTime-Glo MT Cell Viability Assay in HepG2 cells - 24 hour (AID 1224867). Also: nearly all actives have a fitted effect of over 50% in size. The method, boiled down: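 HepG2 suspension premixed with RealTime-Glo reagents is plated at 600 cells per well and left 5 h at 37 C/5% CO2. Compounds in DMSO then go in, and bioluminescence reflecting viable cell number is recorded over 40 h.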
A short description of assay [16]: qHTS RealTime-Glo MT Cell Viability Assay in HEK293 cells - 32 hour (AID 1224868). Also: top concentration of the series differs between compounds; nearly all actives have a fitted effect of over 50% in size. In short, it runs like this: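 Reads taken at 0, 8, 16, 24, 32 and 40 h from the same wells. HEK293 cells (600/well) carried RealTime-Glo reagents from seeding, with compound added after a 5 h settle at 37 C.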
Assay [17] in a line: A CellTox Green Cytotoxicity Assay to monitor cytotoxicity in HEK293 cells - 0 hour (AID 1224869). Also: nearly all actives have a fitted effect of over 50% in size. The method, boiled down:
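Each value comes from one timepoint of a single continuous run in which HEK293 cells with CellTox Green were exposed to compound for up to 40 h at 37 C, dye fluorescence rising with cell death.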

Assay [18] can be described thus: qHTS RealTime-Glo MT Cell Viability Assay in HepG2 cells - 40 hour (AID 1224870). Also: nearly all actives have a fitted effect of over 50% in size. In short, it runs like this: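 HepG2 cells (600/well) mixed with RealTime-Glo MT reagent, settled 5 h at 37 C/5% CO2 before compound addition. Nonlytic NanoLuc luminescence from viable-cell prosubstrate reduction read repeatedly during 40 h treatment at 37 C.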
For assay [19], the target named is Thyrotropin receptor (Homo sapiens) (UniProt P16473). In words: qHTS assay to identify small molecule agonists of the thyroid stimulating hormone receptor (TSHR) signaling pathway (AID 1224843; calls by dose curve; also: nearly all actives have a fitted effect of over 45% in size). In short, it runs like this: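 Steps: seed 800 TSHR-HEK293 cells per well; add test compound and hold 30 min at ambient temperature; dispense cAMP-d2 then anti-cAMP cryptate; incubate 1 h at ambient; measure fluorescence intensity.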
Chain of Thyrotropin receptor (Homo sapiens) (P16473 whole entry, looked up): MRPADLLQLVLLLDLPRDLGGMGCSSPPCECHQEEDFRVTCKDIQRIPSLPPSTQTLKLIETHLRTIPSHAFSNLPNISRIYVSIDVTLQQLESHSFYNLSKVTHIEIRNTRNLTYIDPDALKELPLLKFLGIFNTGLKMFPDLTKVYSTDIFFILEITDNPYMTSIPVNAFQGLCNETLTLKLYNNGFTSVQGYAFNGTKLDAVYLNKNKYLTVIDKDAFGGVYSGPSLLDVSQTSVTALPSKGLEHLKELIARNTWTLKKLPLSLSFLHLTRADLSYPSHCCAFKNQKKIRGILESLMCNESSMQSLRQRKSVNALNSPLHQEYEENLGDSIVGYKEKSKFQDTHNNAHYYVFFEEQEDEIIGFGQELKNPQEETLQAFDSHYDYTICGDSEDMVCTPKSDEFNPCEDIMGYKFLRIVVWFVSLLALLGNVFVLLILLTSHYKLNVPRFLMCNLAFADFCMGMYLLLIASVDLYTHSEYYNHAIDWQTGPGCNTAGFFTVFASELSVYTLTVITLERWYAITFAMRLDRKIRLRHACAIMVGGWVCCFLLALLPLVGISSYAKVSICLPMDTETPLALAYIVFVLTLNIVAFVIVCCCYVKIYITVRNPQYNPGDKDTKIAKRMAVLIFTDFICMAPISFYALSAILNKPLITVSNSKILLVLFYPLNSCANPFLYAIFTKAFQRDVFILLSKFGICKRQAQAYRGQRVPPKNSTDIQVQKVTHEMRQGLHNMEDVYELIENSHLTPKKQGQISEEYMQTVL

Assay [20] is described as follows: qHTS assay to identify small molecule antagonists of the estrogen related receptor (ERR) signaling pathway from Tox21 library (AID 1224848). Also: nearly all actives have a fitted effect of over 50% in size. In short, it runs like this:
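Luminescent reporter read-out (ONE-Glo) from NTP's ERR cell line after 18 h treatment at 37 C with DMSO-dissolved Tox21 compounds; cells pre-plated 6 h beforehand at 2,000 per well.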
% is scaled to controls: 0 for no effect and ±100 for the full control effect.

For `CNNC`, the Potency entry in assay [1], in [2], in assay [3], in assay [4], in assay [5] and in [6] was “inactive” throughout. Further, the Potency result in assay [7], in [8], in assay [10], in [11], in [13] and in assay [15] was “inactive” each time. Moreover, the Potency result in [16], in assay [17] and in assay [18] was “inactive” in each case. The call in assay [9] and in [12] was inactive. In addition, the activity change, positive = activation in assay [14] was 6.11%.

As for `C=CC1CC=CCC1` (stereo not given), the Potency result in assay [1], in assay [2], in assay [3], in [4], in assay [5] and in assay [6] was “inactive” each time. For the same molecule, the Potency entry in assay [7], in [19], in assay [10], in assay [11], in assay [13] and in [15] was “inactive” each time. Also, the Potency result in assay [16], in [17] and in [18] was “inactive” each time. Also, in assay [12], the call was inactive.

Take `Cc1nnc2n1-c1sc(CCC(=O)N3CCOCC3)cc1C(c1ccccc1Cl)=NC2`: the Potency result in assay [1], in [2], in assay [3], in assay [4], in assay [5] and in [6] was “inactive” in each case. Further, the Potency result in [7], in [8], in [19], in [10], in [11] and in [13] was “inactive” throughout. Further, the Potency entry in assay [20], in [15], in [16], in assay [17] and in assay [18] was “inactive” throughout. In addition, the result in assay [9] and in assay [12] was inactive. Further, the activity change, positive = activation in [14] was 1.19% [at 42.5 µM].

With `CCCSP(=S)(OCC)Oc1ccc(Cl)cc1Cl` (stereo not given), the Potency result in assay [1], in [2], in assay [3], in [4], in assay [5] and in assay [7] was “inactive” throughout. The Potency entry in assay [8], in [19], in assay [10], in assay [20], in [15] and in [16] was “inactive” each time. The Potency result in assay [17] and in assay [18] was “inactive” in each case. Further, the Potency in assay [6] was 27.3 µM (active). The result in [9] and in [12] was inactive. Besides, the activity change, positive = activation in assay [14] is 2.16%.

On to `COC(=O)C(C)Oc1ccc(Oc2ccc(Cl)cc2Cl)cc1` (stereo not given), for which the Potency entry in [1], in [2], in [3], in assay [4], in [5] and in assay [6] was “inactive” each time. Also, the Potency entry in assay [7], in assay [8], in [10], in [11], in assay [13] and in assay [15] was “inactive” throughout. In addition, the Potency result in assay [16], in assay [17] and in assay [18] was “inactive” throughout. Besides, in assay [9], the molecule was called inactive. Besides, the activity change, positive = activation in assay [14] was -14.6%.

For the molecule `COc1cc(C[C@@H](C)N)c(OC)cc1C`, the Potency result in assay [1], in [2], in assay [3], in assay [4], in assay [5] and in assay [6] was “inactive” in each case. In addition, the Potency entry in assay [7], in assay [8], in assay [19], in assay [10], in assay [11] and in assay [13] was “inactive” throughout. The Potency entry in assay [20], in assay [15], in assay [16] and in [18] was “inactive” in each case. The molecule was classed as inactive in assay [9] and in [12]. Further, the activity change, positive = activation in assay [14] is -3.22%.

For the molecule `CCOC(=O)C1(c2ccccc2)CCN(CCc2ccc(N)cc2)CC1`, the Potency result in assay [1], in [2], in [3], in assay [4], in assay [5] and in assay [6] was “inactive” in each case. Also, the Potency entry in assay [7], in assay [19], in assay [10], in assay [11], in [13] and in assay [15] was “inactive” throughout. The Potency result in assay [16] and in [18] was “inactive” in each case. Besides, the molecule was called inactive in assay [9] and in [12]. Also, the activity change, positive = activation in assay [14] is -11.7% [at 42.5 µM].

With `C=C(C)CN(CC)c1c([N+](=O)[O-])cc(C(F)(F)F)cc1[N+](=O)[O-]`, the Potency result in assay [1], in assay [2], in [3], in assay [4], in assay [5] and in [6] was “inactive” throughout. Moreover, the Potency result in [7], in assay [8], in assay [10], in [11], in assay [15] and in [16] was “inactive” throughout. For the same molecule, in assay [18], the Potency entry is “inactive”. In addition, in assay [9], the outcome was inactive. The activity change, positive = activation in assay [14] is 1.77%.
